# Data taken from PubChem BioAssay.
# Active and inactive are the calls of the source.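 The calls were made as follows: active = z-score of at least 1.8 in each of two replicates, scored against plate mean and spread of sample wells; inactive = the rest.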
# Assay: galactose survival enhancers in mitochondrial complex I cybrids – cell-based, galactose medium, ATP luminescence, primary screen (AID 1645843);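 also: positive z means more ATP and so rescue of galactose-driven cybrid death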
# Details: complex I mutant cybrid cells, 72 h, stronger effect = higher value
row,Compound,z-score
1,CC(C)(C)OC(=O)NC1[C@H]2CNC[C@@H]12 (stereo partly specified),0.37 (inactive)
2,O=C1CC[C@@]2(O)C3Cc4ccc(O)c5c4C2(CCN3CC2CC2)[C@H]1O5 (stereo partly specified),0.445 (inactive)
3,N=C(N)c1ccc(CS(=O)(=O)F)cc1,0.445 (inactive)
4,NC(CP(=O)(O)O)C(=O)O (stereo unspecified),0.29 (inactive)
5,C[C@]12Cc3cn4c(nc3C=C1CCC1C2CC[C@@]2(C)[C@H]1CC[C@@]2(O)C#N)nc1ccccc14 (stereo partly specified),-0.25 (inactive)
6,CC(N)c1cccc(Cl)c1Cl (stereo unspecified),0.12 (inactive)
7,C=CCN1CC[C@]23CCCCC2[C@H]1Cc1ccc(O)cc13 (stereo partly specified),-0.095 (inactive)
8,O=C1/C(=C/c2ccccc2)C[C@@]2(O)[C@H]3Cc4ccc(O)c5c4[C@@]2(CCN3CC2CC2)[C@H]1O5,-1 (inactive)
9,COc1ccc2c(c1)C13CCCCC1C(C2)N(C)CC3 (stereo unspecified),-0.635 (inactive)
10,N[C@@]1(C(=O)O)CC[C@@H](C(=O)O)C1,0.225 (inactive)
11,C=CCN1C[C@@H](C)N([C@H](c2ccc(C(=O)N(CC)CC)cc2)c2cccc(OC)c2)C[C@@H]1C,-0.39 (inactive)
12,N#CC(=Cc1ccc(O)c(O)c1)C(N)=S,-0.465 (inactive)
13,CCNC(=O)[C@H]1O[C@@H](n2cnc3c(N)ncnc32)C(O)[C@H]1O (stereo partly specified),0.625 (inactive)
14,C[C@@H]1O[C@H](C[N+](C)(C)C)C[C@H]1O,0.675 (inactive)
15,c1ccc2cc(CC3=NCCN3)ccc2c1,0.28 (inactive)
16,C=CCN1CCC23c4c5ccc(O)c4O[C@H]2C(=O)CC[C@@]3(O)C1C5 (stereo partly specified),0.37 (inactive)
